Experimental data reported in PubChem BioAssay.
Results filed as inconclusive are left out. The source made the active and inactive calls.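 How the source made its calls, unless noted: active means viability at or below 10% of carrier control in both of two separate runs; inconclusive means viability at or below 10% in only one of the two runs; inactive means the rest.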

Columns and labels:
[1] = reducers of endogenous Her2 protein level, primary screen, SKBR3 breast tumor cells, AlphaScreen, ATP viability (AID 461;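 active means Her2 level under about 52% in both replicate screens, with viability over 70% of control, limit read from the data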;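 on Her2 level: lower value means less Her2 protein in the cells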;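 on viability: percent of carrier control wells set as 100% viability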); settings: 18-24 h, measured here: SKBR3 viability, ATP luminescence, at 10 µM
[2] = biological target: Receptor tyrosine-protein kinase erbB-2 (Homo sapiens) (UniProt P04626); experiment: as above; settings: 18-24 h, at 10 µM, stronger effect = lower value
Receptor tyrosine-protein kinase erbB-2 (Homo sapiens), sequence (P04626 whole entry, looked up): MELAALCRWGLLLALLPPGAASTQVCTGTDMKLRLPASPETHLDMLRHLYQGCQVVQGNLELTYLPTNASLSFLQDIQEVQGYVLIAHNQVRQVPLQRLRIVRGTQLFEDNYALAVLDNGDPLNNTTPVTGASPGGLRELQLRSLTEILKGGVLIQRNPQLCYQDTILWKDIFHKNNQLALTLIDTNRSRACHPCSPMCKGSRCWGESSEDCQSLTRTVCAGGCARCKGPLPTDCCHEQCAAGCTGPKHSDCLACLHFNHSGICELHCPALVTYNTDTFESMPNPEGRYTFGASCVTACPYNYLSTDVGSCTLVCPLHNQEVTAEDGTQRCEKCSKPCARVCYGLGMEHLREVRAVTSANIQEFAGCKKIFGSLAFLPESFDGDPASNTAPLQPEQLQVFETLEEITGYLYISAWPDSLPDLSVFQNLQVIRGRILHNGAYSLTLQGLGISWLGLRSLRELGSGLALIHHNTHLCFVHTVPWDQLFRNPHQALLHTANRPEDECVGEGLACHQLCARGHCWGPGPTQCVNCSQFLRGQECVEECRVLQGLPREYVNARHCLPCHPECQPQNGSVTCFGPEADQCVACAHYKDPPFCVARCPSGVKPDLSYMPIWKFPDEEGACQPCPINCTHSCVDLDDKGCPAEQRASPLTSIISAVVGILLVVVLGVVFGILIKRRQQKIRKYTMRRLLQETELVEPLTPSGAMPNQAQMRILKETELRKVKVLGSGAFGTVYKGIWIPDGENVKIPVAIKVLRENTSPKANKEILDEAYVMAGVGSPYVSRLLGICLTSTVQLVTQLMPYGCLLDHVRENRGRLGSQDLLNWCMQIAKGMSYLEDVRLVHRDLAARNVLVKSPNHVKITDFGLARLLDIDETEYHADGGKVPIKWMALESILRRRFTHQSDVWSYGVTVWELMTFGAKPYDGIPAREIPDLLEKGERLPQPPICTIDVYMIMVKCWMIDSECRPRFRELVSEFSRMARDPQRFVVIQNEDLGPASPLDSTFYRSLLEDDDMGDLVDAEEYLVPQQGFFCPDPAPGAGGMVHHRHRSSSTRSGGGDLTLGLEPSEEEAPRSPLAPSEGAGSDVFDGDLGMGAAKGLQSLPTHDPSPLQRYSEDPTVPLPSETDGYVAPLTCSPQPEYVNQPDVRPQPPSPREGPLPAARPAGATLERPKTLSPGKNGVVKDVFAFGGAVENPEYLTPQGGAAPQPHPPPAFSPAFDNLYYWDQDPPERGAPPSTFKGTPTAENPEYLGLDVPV

[3] = SK-BR-3 cell growth inhibitors, pilot screen, 24 h, human (AID 572); settings: SK-BR-3 viability, CellTiter-Glo luminescence, at 10 µM, stronger effect = lower value;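 further: compound exposure lasted between 18 and 24 h rather than exactly 24 h; 100% = carrier-treated control wells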
[4] = HUVEC growth inhibition – cell-based, human, primary screen (AID 575;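 active means viability at or below 30% in both replicate assays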;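 further: 100% = median of untreated cell wells with 0.1% DMSO on each plate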); settings: HUVEC proliferation, CellTiter-Glo luminescence, 72 h; at 10 µM; stronger effect = lower value
[5] = growth inhibitors of H69AR lung tumor, primary screen, human, duplicate replicates (AID 580;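 active means viability at or under a set limit in both replicates, limit being median viability minus 3 SD, cut at about 48% in these data, passing the limit was not always enough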;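 further: 100% = mean luminescence of untreated wells and 0% = no signal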); settings: H69AR lung tumor cells viability, ATP luminescence, 72 h; at 10 µM; stronger effect = lower value
[6] = reversal of MRP1-mediated doxorubicin resistance, pilot screen, H69AR cells, doxorubicin co-treatment (AID 601;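 active means viability loss from added drug above about 55%, and viability with drug at most 40%, in both replicates, limit read from the data, passing the limit was not always enough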); settings: CellTiter-Glo, 72 h, at 10 µM; for differential viability (reversal): stronger effect = higher value
[7] = 384-well plate pilot, post-Golgi transport modulator project, inhibition of yeast transport mutant growth (AID 636; in the data active means inhibition above about 31%); settings: absorbance 615 nm, about 18 h, stronger effect = higher value
[8] = growth suppression of yeast trafficking mutant, preliminary HTS, modulators of trafficking downstream of Golgi apparatus project, 1536-format plate, OD 615 nm (AID 637; in the data active means inhibition above about 30%); settings: yeast transport mutant growth, absorbance 615 nm, 18 h; stronger effect = higher value
[9] = OD615 S. cerevisiae growth inhibition, permissive medium, pilot counter-assay, permissive growth control for S. cerevisiae lifespan shortening project (AID 705;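 active means growth inhibition above 25% in both replicates, a cutoff set 3 SD above the mean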); settings: OD615, 24 h, at 10 µM, stronger effect = higher value
[10] = Restrictive medium S. cerevisiae growth inhibition, OD615, pilot screen of yeast lifespan reduction project, restrictive growth control (AID 706;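 active means growth inhibition above a set limit, 3 SD over mean compound inhibition, in both replicates, cut at about 43% in these data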;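 further: modified DeaD lifespan yeast strain shifted to restrictive glucose medium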); settings: OD615, 48 h, at 10 µM, stronger effect = higher value
[11] = viability gain of MRP-1-high H69AR cells under doxorubicin, pilot screen, MRP-1 activator project, CellTiter-Glo, duplicate (AID 807;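 active means viability increase at or above a cutoff of the median across tested compounds plus 3 SD, cut at about 8.5% in these data, passing the limit was not always enough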;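 further: compound pretreatment 18-22 h then 72 h combined with doxorubicin; 0% = doxorubicin alone and 100% = vehicle without doxorubicin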); settings: H69AR viability with doxorubicin, CellTiter-Glo luminescence; at 10 µM; stronger effect = higher value
[12] = growth suppression of beta-catenin knockout HCT116, pilot screen, human colon tumor cells (AID 823;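 active means cell viability at or below a set limit in both duplicate runs, the limit being the all-compound median minus 4 SD, cut at about 23% in these data, passing the limit was not always enough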;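 further: 0% = wells killed by 20 µM Hyamine and 100% = untreated DMSO cell wells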); settings: CellTiter-Glo, 60 h, at 10 µM, stronger effect = lower value
[13] = growth suppression of PTEN-deleted HCT116, pilot screen, cell-based, HCT116 clonal line, CellTiter-Glo (AID 824;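 active means viability at or below 27.92% in each of two runs, the all-compound median minus 4 SD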;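 further: 0% = 20 µM Hyamine control and 100% = vehicle cell control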); settings: 60 h, at 10 µM, stronger effect = lower value
[14] = inhibitors of the yeast RAM network, pilot screen, dse1pr::URA3 reporter, 5-FOA selection (AID 869;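 active means inhibition over a set limit, the all-compound mean plus 3 SD, in both replicate runs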;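 further: 0% = DMSO wells with no growth and 100% = 10 µM 1-NA-PP1 with full growth; RAM network block rescues cells from 5-FOA so hits raise OD615 growth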); settings: S. cerevisiae dse1pr::URA3 5-FOA growth, OD615, 2 d; at 10 µM; stronger effect = higher value; strain carries analog-sensitive mutant Cbk1 kinase
[15] = RAM signaling pathway blockade in yeast – S. cerevisiae, Pdr1DBD-CYC8 efflux-inhibited sensitized strain, primary screen (AID 1298;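 active means RAM network inhibition above 8.4% in each of two replicates, 3 SD over the compound average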;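 further: 0% = DMSO untreated cells without growth and 100% = 10 µM 1-NA-PP1 full growth; higher means more yeast growth rescued from 5-FOA killing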); settings: S. cerevisiae cbk1-as DSE1-URA3 strain, 5-FOA growth OD615, 2 d; at 50 µM; stronger effect = higher value
[16] = H69AR cells + 2 uM doxorubicin, measured here: viability with 2 uM doxorubicin, stronger effect = lower value
[17] = H69AR cells, compound alone cytotoxicity

| SMILES | viability [1] [%] | Her2 level [2] | viability [3] | viability [4] | viability [5] | differential viability (reversal) ([6]; H69AR cells + 2 uM doxorubicin) | viability [6, 16] [%] | viability [6, 17] [%] | inhibition [7] | inhibition [8] | growth inhibition [9] | growth inhibition [10] | viability increase [11] | viability [12] | viability [13] | inhibition [14] | RAM network inhibition [15] |
| --- | --- | --- | --- | --- | --- | --- | --- | --- | --- | --- | --- | --- | --- | --- | --- | --- | --- |
| O=C(c1ccc(CNc2c(N3CCCC3)c(=O)c2=O)cc1)N1CCc2ccccc2C1 | 90.5 | 100% (inactive) | 90.5% (inactive) | 104% (inactive) | 95.3% (inactive) | 2.69% (inactive) | 92.6 | 95.3 | 3.59% (inactive) | 6.67% (inactive) | -4% (inactive) | -0.375% (inactive) | -0.78% (inactive) | 92.6% (inactive) | 91% (inactive) | 0.36% (inactive) | 0.72% (inactive) |
| COc1cccc(-c2cc(C(F)(F)F)nc(NCc3ccco3)n2)c1 | 108 | 94.5% (inactive) | 108% (inactive) | 61.6% (inactive) | 95.8% (inactive) | 8.14% (inactive) | 87.7 | 95.8 | -5.27% (inactive) | -1.48% (inactive) | 0.4% (inactive) | 18% (inactive) | -3.81% (inactive) | 70.9% (inactive) | 67.6% (inactive) | 2.38% (inactive) | 8.17% (inactive) |
| Cc1c(NC(=O)c2ccc(CN3CCc4ccccc4C3)cc2)c(=O)n(-c2ccccc2)n1C | 95 | 109% (inactive) | 95% (inactive) | 94.3% (inactive) | 98.8% (inactive) | 4.51% (inactive) | 94.3 | 98.8 | -5.64% (inactive) | -4.83% (inactive) | -4.14% (inactive) | -6.79% (inactive) | 0.51% (inactive) | 79.6% (inactive) | 84.4% (inactive) | 0.845% (inactive) | 5.97% (inactive) |
| CCC(C)NC(=O)c1cn(CC)c2ccc(S(=O)(=O)N(C)C)cc2c1=O (stereo not drawn) | 87 | 84% (inactive) | 87% (inactive) | 85.7% (inactive) | 78.9% (inactive) | -11.6% (inactive) | 90.6 | 78.9 | -4.53% (inactive) | -2.33% (inactive) | 2.96% (inactive) | 14.4% (inactive) | -2.73% (inactive) | 92.4% (inactive) | 93.4% (inactive) | -0.32% (inactive) | 1.7% (inactive) |
| COC(=O)C1=C(C)Nc2ncnn2C1c1ccc(C)o1 (stereo not drawn) | 103 | 119% (inactive) | 103% (inactive) | 94.5% (inactive) | 91.7% (inactive) | 7.49% (inactive) | 84.2 | 91.7 | 0.27% (inactive) | 4.67% (inactive) | -16.6% (inactive) | -18.4% (inactive) | -1.12% (inactive) | 107% (inactive) | 101% (inactive) | 2.39% (inactive) | -1% (inactive) |
| O=C(OCCN=C1NS(=O)(=O)c2ccccc21)C1CC(=O)N(c2ccc(Cl)cc2)C1 (stereo not drawn) | 114 | 99.5% (inactive) | 114% (inactive) | 106% (inactive) | 93.2% (inactive) | 5.78% (inactive) | 87.4 | 93.2 | -3.25% (inactive) | -1.67% (inactive) | 6.61% (inactive) | -8.43% (inactive) | -0.51% (inactive) | 107% (inactive) | 101% (inactive) | 0.695% (inactive) | -0.53% (inactive) |
| CCCCN(C)Cc1c(O)ccc2c(-c3ccccc3)cc(=O)oc12 | 89 | 102% (inactive) | 89% (inactive) | 111% (inactive) | 96.7% (inactive) | 8.13% (inactive) | 88.6 | 96.7 | -2.7% (inactive) | 2.95% (inactive) | -4.28% (inactive) | 2.96% (inactive) | -2.64% (inactive) | 91% (inactive) | 93.6% (inactive) | 0.605% (inactive) | 1.89% (inactive) |
| CC(C)(C)NC(=O)CC(CC(=O)O)c1ccccc1 (stereo not drawn) | 112 | 117% (inactive) | 112% (inactive) | 110% (inactive) | 88.5% (inactive) | -8.51% (inactive) | 97 | 88.5 | -4.27% (inactive) | 7.67% (inactive) | -11.7% (inactive) | 3.69% (inactive) | -0.99% (inactive) | 106% (inactive) | 101% (inactive) | 2.61% (inactive) | -1.67% (inactive) |
| COc1ccc(CNc2oc(-c3ccccc3)nc2C#N)cc1 | 88.5 | 83.5% (inactive) | 88.5% (inactive) | 69.7% (inactive) | 103% (inactive) | 0.495% (inactive) | 102 | 103 | 4.27% (inactive) | -4.92% (inactive) | 0.305% (inactive) | 12.3% (inactive) | 2.09% (inactive) | 98.8% (inactive) | 98.6% (inactive) | 0.335% (inactive) | 4.07% (inactive) |
| COc1ccccc1NCN1C(=O)CCC1=O | 102 | 98% (inactive) | 102% (inactive) | 104% (inactive) | 82.4% (inactive) | -20.8% (inactive) | 103 | 82.4 | -7.47% (inactive) | 2% (inactive) | -9.71% (inactive) | 1.64% (inactive) | -0.43% (inactive) | 102% (inactive) | 95.5% (inactive) | 1.98% (inactive) | 3.27% (inactive) |
| COc1cc(NC(=O)CC(C)C)ccc1NC(=O)c1ccco1 | 94.5 | 93% (inactive) | 94.5% (inactive) | 103% (inactive) | 109% (inactive) | 15.9% (inactive) | 93.1 | 109 | -3.92% (inactive) | -9.68% (inactive) | -3.81% (inactive) | -1.97% (inactive) | -0.27% (inactive) | 100% (inactive) | 96.2% (inactive) | 0.825% (inactive) | 0.51% (inactive) |
| Cc1cc(NC(=O)c2cccc(S(=O)(=O)N3CC(c4ccccc4)CC3=O)c2)no1 (stereo not drawn) | 92 | 97.5% (inactive) | 92% (inactive) | 98.8% (inactive) | 97.6% (inactive) | 6.25% (inactive) | 91.3 | 97.6 | -6.4% (inactive) | 3.33% (inactive) | -15.3% (inactive) | -8.59% (inactive) | 1.83% (inactive) | 96.8% (inactive) | 90.5% (inactive) | 1.83% (inactive) | 5.71% (inactive) |
| COc1ccc(-c2nc(CSCC(=O)N3CCc4ccccc4C3)c(C)o2)cc1OC | 88.5 | 69.5% (inactive) | 88.5% (inactive) | 93.8% (inactive) | 92.6% (inactive) | 0.215% (inactive) | 92.4 | 92.6 | -0.38% (inactive) | -0.5% (inactive) | 13.3% (inactive) | 33.4% (inactive) | -3.15% (inactive) | 93.9% (inactive) | 89.8% (inactive) | -0.395% (inactive) | 3.92% (inactive) |
| Cc1cccc(-n2ncc3c(N(CCO)CCO)ncnc32)c1 | 97 | 91.5% (inactive) | 97% (inactive) | 78.7% (inactive) | 90% (inactive) | 11.3% (inactive) | 78.7 | 90 | -5.2% (inactive) | -1.97% (inactive) | -0.18% (inactive) | 0.945% (inactive) | -1.41% (inactive) | 94.9% (inactive) | 101% (inactive) | 2.43% (inactive) | -0.31% (inactive) |
| CCN1CCN(C(CNC(=O)c2ccc3c(c2)OCO3)c2cccnc2)CC1 (stereo not drawn) | 89.5 | 93% (inactive) | 89.5% (inactive) | 86.4% (inactive) | 99.6% (inactive) | 9.62% (inactive) | 90 | 99.6 | -2% (inactive) | -6.23% (inactive) | -12.5% (inactive) | -4.73% (inactive) | 0.44% (inactive) | 104% (inactive) | 96.2% (inactive) | 1.35% (inactive) | 5.59% (inactive) |
| CC1CCN(C(=O)CSc2nnc(Cc3cc(=O)[nH]c(=O)[nH]3)n2-c2ccc(Cl)cc2)CC1 | 92.5 | 117% (inactive) | 92.5% (inactive) | 101% (inactive) | 101% (inactive) | 2.73% (inactive) | 98.2 | 101 | -1.54% (inactive) | -4.17% (inactive) | -17.1% (inactive) | -15.4% (inactive) | -0.15% (inactive) | 105% (inactive) | 100% (inactive) | -0.375% (inactive) | 4.41% (inactive) |
| CCOC(=O)c1nc2sc3c(c2c(=O)[nH]1)CCCC3 | 80.5 | 100% (inactive) | 80.5% (inactive) | 93.8% (inactive) | 83.5% (inactive) | -3.7% (inactive) | 87.2 | 83.5 | -2.31% (inactive) | -16% (inactive) | 10.2% (inactive) | 12.2% (inactive) | -1.32% (inactive) | 107% (inactive) | 99.3% (inactive) | 2.02% (inactive) | 3.93% (inactive) |
| CCOc1ccc(OCCCCN(C)C)cc1 | 89 | 92.5% (inactive) | 89% (inactive) | 87.2% (inactive) | 88.5% (inactive) | 1.8% (inactive) | 86.7 | 88.5 | -0.64% (inactive) | 1.5% (inactive) | -10% (inactive) | 3.69% (inactive) | -0.48% (inactive) | 96.8% (inactive) | 93.5% (inactive) | 3.26% (inactive) | 6.13% (inactive) |
| CCn1cc(C(=O)NCCC2=CCCCC2)c(=O)c2cc(S(=O)(=O)N(C)C)ccc21 | 82.5 | 98.5% (inactive) | 82.5% (inactive) | 70.4% (inactive) | 71.7% (inactive) | 9.64% (inactive) | 62.1 | 71.7 | -4.67% (inactive) | -3.61% (inactive) | -14.2% (inactive) | -29.6% (inactive) | -4.4% (inactive) | 86.4% (inactive) | 72.6% (inactive) | 1.37% (inactive) | 1.83% (inactive) |
